Measurements: PubChem BioAssay (NCI)
The panel holds about 79,000 compounds, 15% with a hit somewhere; the sample as a whole holds those more often. The source made the active and inactive calls. No stated cut-off is given here; in the data, active means growth inhibition above about 70%; inactive means the rest.

Experiments:
[1] = NCI Yeast Anticancer Drug Screen. Data for the rad50 strain (AID 155);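 further: 0% = growth of vehicle-only cultures of the same strain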; settings: S. cerevisiae rad50 strain growth inhibition; at 50.0 µM; hits give high values
Summary of the method: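 Relative growth inhibition (compound vs vehicle) was measured in yeast with a defined repair-gene alteration.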

[2] = NCI Yeast Anticancer Drug Screen. Data for the mec2-1 strain (AID 157); settings: S. cerevisiae mec2-1 strain, at 50.0 µM, hits give high values
Summary of the method: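 Using mec2-1 yeast: add compound, measure growth, express inhibition versus vehicle-treated cultures.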

[3] = NCI Yeast Anticancer Drug Screen. Data for the sgs1 mgt1 strain (AID 161);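 further: 0% = growth of cultures given vehicle only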; settings: S. cerevisiae sgs1 mgt1 strain, at 50.0 µM, hits give high values
Summary of the method: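 Yeast cells carrying a defined DNA-repair defect were exposed to test compounds. Growth inhibition was measured relative to vehicle-treated controls.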

[4] = NCI Yeast Anticancer Drug Screen. Data for the cln2 rad14 strain (AID 165);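 further: 0% = growth equal to vehicle treated cultures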; settings: S. cerevisiae cln2 rad14 strain, at 50.0 µM, hits give high values
Summary of the method: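 Yeast strain cln2 rad14, bearing defects in cell cycle control and DNA repair, serves as the test system; values reflect growth inhibition compared with vehicle.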

[5] = NCI Yeast Anticancer Drug Screen. Data for the bub3 strain (AID 167); settings: S. cerevisiae bub3 mutant strain, at 50.0 µM, hits give high values
Summary of the method: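 Screening used yeast with an engineered genetic alteration affecting cell cycle control. Compound-exposed cultures were compared with vehicle cultures, and reduced growth was taken as inhibition.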

[6] = NCI Yeast Anticancer Drug Screen. Data for the mlh1 rad18 strain (AID 175); settings: S. cerevisiae mlh1 rad18 strain growth inhibition; at 50.0 µM; hits give high values
Summary of the method: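 Steps: expose repair-defective yeast to compound; measure growth; express inhibition against vehicle-treated controls.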

Measured: growth inhibition

CCCCC(CC)CSC[N+](C)(CC)CC (centres undefined)
inactive: [1] 45% | [2] 24.8% | [3] 22.4% | [4] 1.5% | [5] 15.9% | [6] 20.6%

N#CC(Cc1ccccc1)C(=O)O (centres undefined)
inactive: [1] 2.05% | [2] 0.5% | [3] -5.35% | [4] 2% | [5] 1.4% | [6] 0.8%

C/C=C(\C)C(=O)N1c2ccccc2CC1c1c(C)[nH]c2ccccc12 (centres undefined)
inactive: [1] 29.1% | [2] 3.65% | [3] 21.2% | [4] 19.9% | [5] 23.8% | [6] 11.1%

CC1=NN(c2ccccc2)C(=O)CC1
inactive: [1] -3.65% | [2] -8.8% | [3] 26.5% | [4] 16.6% | [5] 16.3% | [6] 5.05%

CN(CC(=O)c1ccc(Cl)cc1)Cc1cccc2ccccc12
inactive: [1] 18.2% | [2] -5.8% | [3] 51.4% | [4] 11.7% | [5] 22.9% | [6] 38.8%

O=C(Nc1ccn(CCI)c(=O)n1)c1ccccc1
inactive: [1] -20.8% | [2] -37.4% | [3] 10.1% | [4] 14.4% | [5] 15.2% | [6] 26.1%

N#CCCN(CCC#N)c1ccc(C(=O)NN)cc1
inactive: [1] -18.1% | [2] -15.9% | [3] -3.2% | [4] 25.2% | [5] -8.8% | [6] -5.3%

CC(C)(C)OC(=O)C1/C(=C/CO)CN1C(=O)OC(C)(C)C (centres undefined)
inactive: [1] -17.9% | [2] -36.2% | [3] -12.2% | [4] 7.4% | [5] -12.1% | [6] -28.9%

O=C(CNC(=O)C(CCC(=O)OCc1ccccc1)NC(=O)OCc1ccccc1)NCC(=O)Oc1ccc([N+](=O)[O-])cc1 (centres undefined)
inactive: [1] 25.1% | [2] 13.6% | [3] 10.3% | [4] 9.3% | [5] 4% | [6] 18.1%

CC(C)N1CC2CC(CN(C(=O)c3ccc(Cl)cc3)C2)C1
inactive: [1] -30.4% | [2] -8.45% | [3] -8.25% | [4] 2.95% | [5] -16.4% | [6] -5.9%

CCOC(=O)Cn1cnc2sc3c(c2c1=O)CCCC3
inactive: [1] 13.4% | [2] 21.1% | [3] 30.6% | [4] 28.7% | [5] 19.4% | [6] 35.9%

CCOC(=O)Oc1ccc2[nH]c3c(C)cc(N)c(C)c3c2c1
inactive: [1] 2.35% | [2] -33.2% | [3] -30.5% | [4] -7.8% | [5] -22.2% | [6] -11.1%

N#CCc1ccc(/C(C#N)=C2/OC(=N)C(c3ccc(CC#N)cc3)C2=O)cc1 (centres undefined)
inactive: [1] -10.3% | [2] 2.65% | [3] -5.45% | [4] -21.6% | [5] -20.7% | [6] -16.4%

O=C(CC[n+]1ccccc1)Nc1ccc(F)cc1F
inactive: [1] 11.4% | [2] -1.55% | [3] 26.1% | [4] 20.9% | [5] 33.6% | [6] 17.3%

O=C(/C=C/c1ccc(O)c(O)c1)OC1C[C@@](O)(C(=O)O)C[C@@H](O)[C@H]1OC(=O)/C=C/c1ccc(O)c(O)c1 (some centres undefined)
inactive: [1] 17.8% | [2] -14.1% | [3] 21.1% | [4] -2.95% | [5] -6% | [6] 25.9%

C=C(C)c1ccc2c(c1)C(=O)C[C@@H]1[C@](C)(C#N)CCC[C@]21C
inactive: [1] -19.9% | [2] -16.3% | [3] 32.2% | [4] -52% | [5] 46.9% | [6] -33.9%

CCCCCCCc1ccccc1
inactive: [1] -13.1% | [2] -14.7% | [3] -19.6% | [4] 3.95% | [5] 20.2% | [6] -6.5%

Cc1ccc(C(=O)N(Cc2ccccc2)Cc2ccccc2)cc1N=NN(C)C
inactive: [1] -44.8% | [2] -39.5% | [3] -55.6% | [4] -8.2% | [5] -31.4% | [6] -22.2%

COc1cc(/C=C(\OC(C)=O)c2ccc3c(c2)OCO3)cc(OC)c1OC
inactive: [1] -5% | [2] -0.95% | [3] 33.2% | [4] 13.6% | [5] 44% | [6] -19.1%

Nc1nc2nc(N=Nc3ccccc3)[nH]c2c(=O)[nH]1
inactive: [1] 21.5% | [2] -1.9% | [3] 8.3% | [4] 9.25% | [5] 5.45% | [6] 8.9%

CC(=O)OC1(C)N=NC2(CCCCC2)O1 (centres undefined)
inactive: [1] 3.45% | [2] -22.4% | [3] -37.1% | [4] 7.5% | [5] -12.1% | [6] -12.3%

COC(=O)c1ccccc1NCc1cc(Cl)ccc1O
active: [1] 96.2% | [2] 97.3% | [3] 96.7% | [4] 92.8% | [5] 95.8% | [6] 94.9%

COC(=O)CNC(=O)Nc1cc(N2C(=O)ON3C2C(C)(C)N(O)C3(C)C)ccc1C (centres undefined)
inactive: [1] 2.95% | [2] 13.8% | [3] 16.9% | [4] 20.6% | [5] 15.2% | [6] -22.6%

CCOC(=O)/C=C(\C)c1ccc(Cl)cc1
inactive: [1] 4.4% | [2] -18.6% | [3] -1.6% | [4] 3.8% | [5] -10.1% | [6] 14.7%

CCOC(=O)c1noc(Oc2ccc(Cl)cc2Cl)n1
inactive: [1] -13.9% | [2] 0.15% | [3] -10.8% | [4] -4.35% | [5] -9.3% | [6] 15.1%

C=C1CC(CC(=O)C(C)CC2CC(=C)C(=O)O2)OC1=O (centres undefined)
inactive: [1] 14.1% | [2] -30.9% | [3] 14.9% | [4] 8.4% | [5] 24.5% | [6] 26.3%

COc1ccc(C(=O)Nc2ccccc2CCC2CCCCN2C)cc1 (centres undefined)
inactive: [1] 29.2% | [2] 3% | [3] 10.3% | [4] 22.4% | [5] 1.15% | [6] 19%

COc1ccc2nccc(/C=C/CC3CCN(C(C)=O)CC3)c2c1
active: [3] 88.2% | [6] 74.8%
inactive: [1] 31.8% | [2] 29.4% | [4] 45.6% | [5] 31.6%

CSc1nc(N)c(NS(=O)(=O)c2ccccc2)c(=O)[nH]1
inactive: [1] -10.6% | [2] -18.1% | [3] -17.6% | [4] -2.9% | [5] 6.95% | [6] 6.05%

CCCCS(=O)(=O)CCCC
inactive: [1] 18.5% | [2] 0.9% | [3] -10.2% | [4] 0.6% | [5] -1.3% | [6] 22.9%

Cc1ccc(S(=O)(=O)N/N=C(\C(=O)Nc2cccc([N+](=O)[O-])c2)c2nc3ccc([N+](=O)[O-])cc3[nH]c2=O)cc1
inactive: [1] -3% | [2] -6% | [3] 3.65% | [4] 7.4% | [5] -3.1% | [6] 2.2%

COC(=O)c1c(C)cc(OC(=O)c2c(C)cc(OC)c(C)c2OC)c(C)c1O
inactive: [1] 14.6% | [2] 3.5% | [3] -2.15% | [4] 10.4% | [5] -0.65% | [6] 4.65%

Cc1ccc2cccc(OCC(=O)O)c2n1
inactive: [1] 5.7% | [2] 13.4% | [3] 6.1% | [4] 3.45% | [5] -8.45% | [6] 13.3%

COC(=O)c1ccc(Cl)nc1
inactive: [1] 0.85% | [2] -8.6% | [3] -9.7% | [4] -6.75% | [5] -11.1% | [6] -10.3%

Cc1c2cc3c(c1O)C(=O)CC(O3)c1ccc(O)c(c1)-c1cccc(c1O)C(=O)OCC1OC(O2)C(O)C(O)C1O (centres undefined)
inactive: [1] 51.2% | [2] 54.4% | [3] 32% | [4] 34.5% | [5] 39.6% | [6] 30.1%

CC(=O)OCC1OC=CC(OC(C)=O)C1OC(C)=O (centres undefined)
inactive: [1] -23.1% | [2] -18.8% | [3] -8.55% | [4] -5.85% | [5] -25.8% | [6] -7.5%

CCCc1c(C)[nH]c2ccccc12
inactive: [1] 15.1% | [2] -33.3% | [3] 5.7% | [4] 24.8% | [5] -16.9% | [6] 9%

CC(=O)CC(=O)N1CCCCCCC1
inactive: [1] -34% | [2] -57.5% | [3] -12.4% | [4] -8.4% | [5] -23.2% | [6] -34.2%

N#CC(c1ccccc1)N1CCCN(C(C#N)c2ccccc2)C1c1ccccc1O (centres undefined)
inactive: [1] 31.4% | [2] -8.65% | [3] -6.85% | [4] 17.9% | [5] 18.4% | [6] 13.2%
